From the supplement of paper PMC10849652
The full data set covers some 7,900 targets. This sample favours those with a hit. About 0.6% of all pairs of compound and target were hits.

compound: c1cn2cc(-c3ccc4cn[nH]c4c3)nc(Nc3ccc(N4CCOCC4)cc3)c2n1 [entospletinib]; test: log2 fold change, soluble protein after heating vs DMSO (PISA); higher = thermal stabilisation; K562 cells, 10 uM, 30 min; active = over 0.2 and 3.5 SD of the protein, either way, in both replicates (recomputed)
Procedure, shortened: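 K562 cells at 2×10^6 cells/mL were given 10 μM compound for 30 min. Aliquots then went through 3 min of heating across 48°C-58°C, were pooled, and were extracted in PBS with 0.5% NP-40 at 4°C, and the supernatant after 21,000xg for 90 min was quantified by TMTpro 16plex LC-MS/MS with channel sums equalised. Thermal stability relative to control samples, from duplicates, is given as log2 fold change.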

Sequence of UniProt P43246 (P43246 whole entry, looked up): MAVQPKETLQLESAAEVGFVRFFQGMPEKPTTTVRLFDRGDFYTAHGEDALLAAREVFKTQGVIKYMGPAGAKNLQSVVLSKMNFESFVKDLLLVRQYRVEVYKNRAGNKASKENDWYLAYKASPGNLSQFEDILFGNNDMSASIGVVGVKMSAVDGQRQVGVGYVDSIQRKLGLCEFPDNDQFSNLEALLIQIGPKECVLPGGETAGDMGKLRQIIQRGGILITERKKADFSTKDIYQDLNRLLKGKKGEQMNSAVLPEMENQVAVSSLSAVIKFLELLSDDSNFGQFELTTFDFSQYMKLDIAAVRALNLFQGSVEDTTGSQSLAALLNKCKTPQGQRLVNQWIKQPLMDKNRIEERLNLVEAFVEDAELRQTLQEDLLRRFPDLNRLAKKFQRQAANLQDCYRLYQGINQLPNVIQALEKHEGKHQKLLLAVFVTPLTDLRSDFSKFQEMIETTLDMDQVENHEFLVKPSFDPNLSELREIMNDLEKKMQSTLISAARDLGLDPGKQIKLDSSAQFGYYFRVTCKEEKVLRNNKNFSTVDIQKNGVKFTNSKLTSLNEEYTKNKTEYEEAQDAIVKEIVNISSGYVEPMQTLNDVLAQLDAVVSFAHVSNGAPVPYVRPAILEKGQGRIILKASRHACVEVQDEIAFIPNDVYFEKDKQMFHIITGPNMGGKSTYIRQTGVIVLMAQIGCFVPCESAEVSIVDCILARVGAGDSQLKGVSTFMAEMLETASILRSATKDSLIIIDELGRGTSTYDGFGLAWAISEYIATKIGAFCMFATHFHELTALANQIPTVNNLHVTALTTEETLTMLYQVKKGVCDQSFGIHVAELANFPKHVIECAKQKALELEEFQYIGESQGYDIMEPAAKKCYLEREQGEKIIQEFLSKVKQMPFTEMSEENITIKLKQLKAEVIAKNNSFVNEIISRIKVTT
Sequence of UniProt O95182 (O95182 whole entry, looked up): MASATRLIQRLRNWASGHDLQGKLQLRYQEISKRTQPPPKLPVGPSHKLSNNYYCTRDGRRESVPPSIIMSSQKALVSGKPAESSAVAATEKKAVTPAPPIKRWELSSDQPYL
Sequence of UniProt O43809 (O43809 whole entry, looked up): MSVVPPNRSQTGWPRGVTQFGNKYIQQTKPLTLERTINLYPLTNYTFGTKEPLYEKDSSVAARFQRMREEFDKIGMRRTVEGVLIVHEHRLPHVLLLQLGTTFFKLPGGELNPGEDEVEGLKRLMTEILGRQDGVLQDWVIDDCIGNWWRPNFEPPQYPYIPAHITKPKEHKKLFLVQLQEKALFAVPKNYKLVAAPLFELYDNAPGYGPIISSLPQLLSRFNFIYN
Sequence of UniProt Q86WC4 (Q86WC4 whole entry, looked up): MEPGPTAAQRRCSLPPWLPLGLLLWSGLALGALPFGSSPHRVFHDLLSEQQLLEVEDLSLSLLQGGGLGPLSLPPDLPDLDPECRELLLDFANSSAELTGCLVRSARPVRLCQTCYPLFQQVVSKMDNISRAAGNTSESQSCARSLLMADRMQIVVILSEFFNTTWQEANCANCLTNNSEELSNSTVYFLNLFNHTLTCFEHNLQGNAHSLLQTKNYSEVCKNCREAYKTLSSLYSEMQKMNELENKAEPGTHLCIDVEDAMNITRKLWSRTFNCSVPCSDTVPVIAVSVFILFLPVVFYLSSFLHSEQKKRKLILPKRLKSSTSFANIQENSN
Sequence of UniProt Q9BRA0 (Q9BRA0 whole entry, looked up): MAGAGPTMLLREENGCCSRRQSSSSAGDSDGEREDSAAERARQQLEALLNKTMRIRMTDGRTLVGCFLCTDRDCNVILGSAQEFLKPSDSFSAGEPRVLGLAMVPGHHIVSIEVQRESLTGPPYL
Sequence of UniProt O14524 (O14524 whole entry, looked up): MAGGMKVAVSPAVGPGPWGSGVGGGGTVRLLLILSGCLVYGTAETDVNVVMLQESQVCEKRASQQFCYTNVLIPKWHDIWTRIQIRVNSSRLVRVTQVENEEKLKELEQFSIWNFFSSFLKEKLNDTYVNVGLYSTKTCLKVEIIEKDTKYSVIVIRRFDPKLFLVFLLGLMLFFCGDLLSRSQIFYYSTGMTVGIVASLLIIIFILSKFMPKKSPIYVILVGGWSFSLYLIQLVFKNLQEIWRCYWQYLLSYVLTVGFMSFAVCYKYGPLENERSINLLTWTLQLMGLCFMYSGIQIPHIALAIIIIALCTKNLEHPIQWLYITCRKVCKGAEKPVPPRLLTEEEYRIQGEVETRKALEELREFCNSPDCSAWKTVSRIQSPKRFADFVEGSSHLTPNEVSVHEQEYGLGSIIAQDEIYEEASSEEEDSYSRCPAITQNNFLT
Sequence of UniProt P19338 (P19338 whole entry, looked up): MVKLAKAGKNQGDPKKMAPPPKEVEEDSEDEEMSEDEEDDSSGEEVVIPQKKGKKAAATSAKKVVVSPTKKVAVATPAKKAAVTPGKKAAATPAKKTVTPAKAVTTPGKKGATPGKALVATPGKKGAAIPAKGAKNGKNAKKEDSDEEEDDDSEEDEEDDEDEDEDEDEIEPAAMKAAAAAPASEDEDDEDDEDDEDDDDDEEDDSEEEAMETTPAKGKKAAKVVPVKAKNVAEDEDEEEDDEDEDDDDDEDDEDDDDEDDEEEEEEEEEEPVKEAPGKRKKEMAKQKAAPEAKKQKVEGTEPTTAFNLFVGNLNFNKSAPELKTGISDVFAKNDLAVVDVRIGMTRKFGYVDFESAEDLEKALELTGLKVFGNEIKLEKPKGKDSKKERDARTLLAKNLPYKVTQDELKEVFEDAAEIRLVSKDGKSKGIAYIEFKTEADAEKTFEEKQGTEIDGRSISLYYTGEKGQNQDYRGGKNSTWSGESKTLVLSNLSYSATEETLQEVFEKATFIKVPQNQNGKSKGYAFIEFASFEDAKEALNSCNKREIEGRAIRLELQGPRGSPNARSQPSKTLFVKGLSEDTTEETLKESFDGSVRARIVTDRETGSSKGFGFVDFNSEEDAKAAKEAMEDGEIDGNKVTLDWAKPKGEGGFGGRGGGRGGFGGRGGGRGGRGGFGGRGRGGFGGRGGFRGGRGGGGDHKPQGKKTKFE
Sequence of UniProt P49116 (P49116 whole entry, looked up): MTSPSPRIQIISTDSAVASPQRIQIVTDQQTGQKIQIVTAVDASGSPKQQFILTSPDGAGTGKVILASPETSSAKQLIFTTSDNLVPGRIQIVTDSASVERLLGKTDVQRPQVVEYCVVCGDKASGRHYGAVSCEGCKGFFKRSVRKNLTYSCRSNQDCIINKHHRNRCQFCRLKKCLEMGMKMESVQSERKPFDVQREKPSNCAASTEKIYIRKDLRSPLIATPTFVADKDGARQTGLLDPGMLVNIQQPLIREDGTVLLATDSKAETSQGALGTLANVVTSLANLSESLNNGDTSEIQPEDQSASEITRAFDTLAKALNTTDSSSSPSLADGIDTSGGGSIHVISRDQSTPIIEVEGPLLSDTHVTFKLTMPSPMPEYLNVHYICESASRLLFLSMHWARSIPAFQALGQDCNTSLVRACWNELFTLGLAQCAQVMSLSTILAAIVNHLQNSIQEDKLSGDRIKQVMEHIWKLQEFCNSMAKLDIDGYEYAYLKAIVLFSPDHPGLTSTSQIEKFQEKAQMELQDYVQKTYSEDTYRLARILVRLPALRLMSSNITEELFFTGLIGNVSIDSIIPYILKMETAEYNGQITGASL
Sequence of UniProt Q15014 (Q15014 whole entry, looked up): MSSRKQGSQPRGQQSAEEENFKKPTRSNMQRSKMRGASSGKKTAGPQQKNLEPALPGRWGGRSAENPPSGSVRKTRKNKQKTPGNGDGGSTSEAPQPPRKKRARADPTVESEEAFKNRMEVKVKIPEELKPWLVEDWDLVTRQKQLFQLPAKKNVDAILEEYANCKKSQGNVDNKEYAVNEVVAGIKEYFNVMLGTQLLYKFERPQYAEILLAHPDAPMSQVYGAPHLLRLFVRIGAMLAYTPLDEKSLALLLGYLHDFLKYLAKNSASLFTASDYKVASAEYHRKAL
Sequence of UniProt Q86VX9 (Q86VX9 whole entry, looked up): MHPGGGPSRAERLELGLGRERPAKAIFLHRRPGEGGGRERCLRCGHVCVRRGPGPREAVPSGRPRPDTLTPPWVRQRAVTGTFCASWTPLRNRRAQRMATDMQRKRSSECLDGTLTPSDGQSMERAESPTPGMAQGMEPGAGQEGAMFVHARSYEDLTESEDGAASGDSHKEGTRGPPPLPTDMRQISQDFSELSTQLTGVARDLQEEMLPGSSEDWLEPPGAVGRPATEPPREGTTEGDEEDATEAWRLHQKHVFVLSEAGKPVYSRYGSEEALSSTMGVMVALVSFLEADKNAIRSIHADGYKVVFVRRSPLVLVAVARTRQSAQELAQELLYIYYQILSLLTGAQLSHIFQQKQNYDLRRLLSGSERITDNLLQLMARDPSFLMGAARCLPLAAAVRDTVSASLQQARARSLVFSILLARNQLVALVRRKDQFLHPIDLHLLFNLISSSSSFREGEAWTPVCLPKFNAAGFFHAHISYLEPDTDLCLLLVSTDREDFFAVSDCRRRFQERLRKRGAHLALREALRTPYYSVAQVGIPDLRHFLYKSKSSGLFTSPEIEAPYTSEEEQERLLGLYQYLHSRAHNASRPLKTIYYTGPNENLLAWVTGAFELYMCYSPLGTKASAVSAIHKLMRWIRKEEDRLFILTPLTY
Sequence of UniProt O14950 (O14950 whole entry, looked up): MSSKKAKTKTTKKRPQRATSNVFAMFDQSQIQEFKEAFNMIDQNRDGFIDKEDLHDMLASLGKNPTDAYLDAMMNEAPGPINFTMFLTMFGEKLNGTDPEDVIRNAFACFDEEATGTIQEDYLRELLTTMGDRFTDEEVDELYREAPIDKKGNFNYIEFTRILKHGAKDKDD
Sequence of UniProt P25208 (P25208 whole entry, looked up): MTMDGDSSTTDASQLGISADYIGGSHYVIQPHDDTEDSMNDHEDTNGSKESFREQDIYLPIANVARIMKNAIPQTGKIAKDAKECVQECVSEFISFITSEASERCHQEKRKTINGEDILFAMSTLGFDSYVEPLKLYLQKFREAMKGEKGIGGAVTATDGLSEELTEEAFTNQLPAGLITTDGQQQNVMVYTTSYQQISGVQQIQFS

log2 fold change, inactive:
MRPS31 (UniProt Q92665) 0.065
NAA38 isoform 2 (UniProt Q9BRA0) 0.13
NUDT21 (UniProt O43809) 0.016
NCOA7 (UniProt Q8NI08) 0.003
NCL (UniProt P19338) 0.102
NR2C2 isoform 2 (UniProt P49116) 0.019
MYL12B (UniProt O14950) -0.03
MRPL34 (UniProt Q9BQ48) 0.047
MON1A (UniProt Q86VX9) 0.041
NFYB (UniProt P25208) 0.04
OGFR (UniProt Q9NZT2) -0.008
MTOR (UniProt P42345) -0.012
MSL1 (UniProt Q68DK7) -0.078
OXA1L (UniProt Q15070) -0.014
NDUFA7 (UniProt O95182) 0.027
MORF4L2 (UniProt Q15014) -0.038
OSTM1 (UniProt Q86WC4) 0.118
MRPL46 (UniProt Q9H2W6) 0.025
NA, A0A096LPI6 0.027
NCKAP1 isoform 2 (UniProt Q9Y2A7) -0.041
NOP56 (UniProt O00567) -0.012
NEMP1 (UniProt O14524) -0.121
MSH2 (UniProt P43246) -0.006
